High-throughput results (PubChem)
PLC-beta3 inh – PLC-beta3 (human) inhibition, primary screen; Purified PLC-beta3, fluorogenic substrate, fluorescence; AID 720704; inhibition, % at 12.2 µM; 0.18% of 370,000 active; in the data active means inhibition above about 11%;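 further: 0% = median of compound wells on plate and 100% = full blocker control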
PLCg1 inh – PLC-gamma1 (human) inhibition, primary screen | purified PLC-gamma1, fluorogenic substrate, fluorescence | P19174 | 0.84% of 370,000 active | inhibition, % at 12.2 µM; in the data active means inhibition above about 9.5%
H9c2 protect – modulators protecting cardiomyocytes from myocardial damage | H9c2 cardiomyocytes, H2O2 injury protection, ATPLite, 2 h | protection from H2O2 cell death, % at 20 µM | 0.63% of 360,000 active;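 active means compounds giving at least 50% protection of heart cells from peroxide-induced death in the single-dose screen, raw or plate-pattern-corrected value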;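 further: 0% = DMSO wells with peroxide and 100% = DMSO wells without peroxide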
FAS TE block – FAS thioesterase (human) inhibition | P49327 | recombinant FAS-TE, OMFH fluorogenic substrate, fluorescence endpoint | inhibition, % at 15 µM | 0.67% of 360,000 active | AID 602261;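 active means compounds whose normalised, plate-corrected inhibition of enzyme fluorescence in the single-dose primary screen is 50% or more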;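 further: 0% = DMSO with enzyme and 100% = substrate without enzyme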
FAS-TE conf – FAS thioesterase (human) inhibition, confirmation. shares compounds with FAS TE block. recombinant FAS-TE, OMFH fluorogenic substrate, fluorescence. inhibition, % at 15 µM. 45% of 2,300 active. AID 624325;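 active means compounds inhibiting the enzyme by at least 50% at 15 µM in any one of the replicates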;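 further: 0% = enzyme with DMSO only and 100% = wells lacking enzyme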
* marks the source's active call; other numbers are inactive results; nt = no result shown. Hits are enriched below; roughly 2.2% of the tested compounds scored in any of these assays.

SMILES | PLC-beta3 inh | PLCg1 inh | H9c2 protect | FAS TE block | FAS-TE conf
CCOc1cc(N2CCOCC2)c(OCC)cc1NC(=O)CSc1ccccc1C(=O)O | -9 | 5 | 3 | -13 | nt
O=C(c1ccccn1)N1CCN(S(=O)(=O)c2ccc3ccccc3c2)CC1 | -1 | -2 | -6 | -2 | nt
N#CCSc1nnc2sc3ccccc3n12 | 4 | 2 | 3 | -2 | nt
O=C(NCCc1ccccc1)/C(=C\c1cccc([N+](=O)[O-])c1)NC(=O)c1ccco1 | -11 | 0 | 11 | 83* | 77*
C=CCN1C(C(=O)OC)CN(Cc2cn(Cc3ccc(OC)cc3)nn2)CCS1(=O)=O (stereo unspecified) | 3 | 0 | nt | nt | nt
Cc1ccccc1CS(=O)(=O)c1nnc([C@H](CC(C)C)NC(=O)OC(C)(C)C)o1 | -2 | 2 | -16 | 52* | 55*
COc1ccccc1/C=C(\NC(=O)c1ccc(OC)c(OC)c1)C(=O)Nc1ccc([N+](=O)[O-])cc1 | 5 | 3 | -3 | 86* | 18
COc1ccc(CC(=O)NCC2CCN(C(=O)C(=O)c3cc4ccccc4o3)CC2)cc1 | 1 | 0 | nt | nt | nt
CC(C)(C)N1C(=O)[C@H]2[C@@H](c3ccc(Br)cc3)N3C(=O)N(c4ccc(Br)cc4)C(=O)[C@@]3(Cc3ccccc3)[C@H]2C1=O | nt | nt | 3 | 91* | 51*
Cc1cccc([C@@H]2[C@@H]3C(=O)N(Cc4ccccc4)C(=O)[C@@H]3[C@]3(Cc4ccc(Cl)cc4)C(=O)N(c4ccccc4)C(=O)N23)c1 | -4 | -1 | -8 | 93* | 23
COc1ccc(C(=O)NCCNc2ncc(C(F)(F)F)cc2Cl)cc1[N+](=O)[O-] | -3 | 2 | 3 | 53* | 47*
CC[C@@]12C(=O)N(c3cccc(Br)c3)C(=O)N1[C@H](c1cccc(C)c1)[C@@H]1C(=O)N(Cc3ccccc3)C(=O)[C@@H]12 | 4 | 1 | 4 | 55* | 31
NNC(=O)CNc1cccc(Br)c1 | -2 | -2 | 0 | -6 | nt
C[C@@H]1CCCCO[C@@H](CN(C)Cc2ccccc2)[C@@H](C)CN([C@H](C)CO)C(=O)c2cc(NC(=O)Nc3cccc4ccccc34)ccc2O1 | -32 | -26 | 1 | 52* | 14
CC(=O)c1cc(-c2cccc(C#N)c2)c(=O)n2c1CCC2 | 2 | 0 | nt | nt | nt
Cn1c(-c2cccc([N+](=O)[O-])c2)cnc1NCc1cccc([N+](=O)[O-])c1 | 0 | 0 | 2 | 55* | 28
Cc1cccc(Cn2c(C)nc3ccc([N+](=O)[O-])cc3c2=O)c1 | -2 | 2 | 1 | 40 | nt
Cc1sc2ncnc(N3CCC(C(=O)Nc4sc5c(c4C(N)=O)CCC(C)C5)CC3)c2c1C (stereo unspecified) | -4 | 0 | -7 | 66* | -1
CC(CCC(=O)O)C1CCC2C3CCC4C[C@H](O)CCC4(C)C3CC(=O)C12C (stereo partly specified) | 2 | 6 | 6 | -2 | nt
CCOC(=O)[C@@]12CCCC3=C1N(CCC3)C(=O)[C@H]2CC(=O)NCc1cccc2ccccc12 | 3 | 1 | nt | nt | nt
CC(C)N1C(=O)S/C(=C\c2ccc(-c3ccc(Cl)c(C(=O)O)c3)o2)C1=O | -61 | -43 | -1 | 69* | 75*
C/C=C/C=N/NC(=O)CN(c1ccc(Br)cc1)S(=O)(=O)c1ccccc1 | -2 | 1 | -1 | 58* | 72*
CC(=O)OCCCNc1cc(Sc2nc3ccccc3s2)c2nonc2c1[N+](=O)[O-] | nt | nt | -25 | 82* | 67*
Cc1c(C(=O)OCCOc2ccc(Br)cc2)sc(=S)n1C | 4 | -1 | -5 | 69* | 63*
Cc1ccc(NC(=O)c2nc[nH]c2C(=O)NCCN(CCNC(=O)c2[nH]cnc2C(=O)Nc2ccc(C)cc2)CCNC(=O)c2[nH]cnc2C(=O)Nc2ccc(C)cc2)cc1 | 0 | 0 | 15 | 54* | 18
CC(=O)N1N=C(c2cccc([N+](=O)[O-])c2)OC1c1ccc(Cl)cc1Cl (stereo unspecified) | -2 | -4 | 4 | 53* | 40
